Data taken from PubChem BioAssay (EPA / NIEHS).
Results filed as inconclusive are left out. Calls of active or inactive are those of the source. The calls were made as follows, unless noted: active = hit-call score of the fitted dose curve at least 0.9, where 1 is the maximum; inconclusive = response in the unintended direction; inactive = score below 0.9.

Assays:
[1] = target: bovine Estrogen Receptor (ER), ESR1 (gene 407238) (UniProt P49884); assay: NVS_NR_bER: NovaScreen (NVS) Nuclear Receptor Binding Assay for bovine Estrogen Receptor (ER) (AID 2283345);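 also: actives lower the bound radioligand count which means they displace the ER ligand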
Chain of bovine Estrogen Receptor (ER), ESR1 (gene 407238) (P49884 whole entry, looked up): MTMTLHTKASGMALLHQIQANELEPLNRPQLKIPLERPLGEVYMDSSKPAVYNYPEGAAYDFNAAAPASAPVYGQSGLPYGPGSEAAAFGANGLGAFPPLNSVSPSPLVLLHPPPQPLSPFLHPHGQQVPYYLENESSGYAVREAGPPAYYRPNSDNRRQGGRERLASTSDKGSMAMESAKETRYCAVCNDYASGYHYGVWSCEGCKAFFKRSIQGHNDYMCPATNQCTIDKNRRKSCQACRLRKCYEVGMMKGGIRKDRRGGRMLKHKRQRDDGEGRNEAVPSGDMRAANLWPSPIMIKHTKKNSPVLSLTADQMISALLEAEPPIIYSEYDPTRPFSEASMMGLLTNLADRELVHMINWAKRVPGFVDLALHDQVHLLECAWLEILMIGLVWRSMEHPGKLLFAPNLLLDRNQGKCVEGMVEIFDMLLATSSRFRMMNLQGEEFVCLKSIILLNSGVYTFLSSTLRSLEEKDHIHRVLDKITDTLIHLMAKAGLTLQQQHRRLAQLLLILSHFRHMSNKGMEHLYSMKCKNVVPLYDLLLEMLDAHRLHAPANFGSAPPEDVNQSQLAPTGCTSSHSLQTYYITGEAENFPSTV
How it was run: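 Displacement of a radioligand from estrogen receptor in bovine uterine membrane preparations; scintillation signal taken at 18 hours, DMSO as baseline. Single-concentration duplicates (25 uM) preceded concentration-response follow-up of actives.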

[2] = TOX21_p53_BLA_p2_viability: Viability Assessment in the Tox21 HCT-116 p53 Agonism Beta-lactamase Assay, Phase 2 (AID 2283591);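 also: compound exposure lasted 16 h at 37 °C; actives lower the ATP signal meaning cytotoxicity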
How it was run: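 HCT116 p53-bla cells, 4000/well, dosed after 5 h plating (217-fold dilution of DMSO stocks) and incubated 16 h at 37C. Viability taken as cellular ATP by CellTiter-Glo luminescence after 30 min RT; signal loss marks cytotoxicity.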

[3] = target: Cellular tumor antigen p53 (Homo sapiens) (UniProt P04637); assay: TOX21_p53_BLA_p2_ratio: Tox21 HCT-116 p53 Agonism Beta-lactamase Assay, Ratio, Phase 2 (AID 2283592)
Chain of Cellular tumor antigen p53 (Homo sapiens) (P04637 whole entry, looked up): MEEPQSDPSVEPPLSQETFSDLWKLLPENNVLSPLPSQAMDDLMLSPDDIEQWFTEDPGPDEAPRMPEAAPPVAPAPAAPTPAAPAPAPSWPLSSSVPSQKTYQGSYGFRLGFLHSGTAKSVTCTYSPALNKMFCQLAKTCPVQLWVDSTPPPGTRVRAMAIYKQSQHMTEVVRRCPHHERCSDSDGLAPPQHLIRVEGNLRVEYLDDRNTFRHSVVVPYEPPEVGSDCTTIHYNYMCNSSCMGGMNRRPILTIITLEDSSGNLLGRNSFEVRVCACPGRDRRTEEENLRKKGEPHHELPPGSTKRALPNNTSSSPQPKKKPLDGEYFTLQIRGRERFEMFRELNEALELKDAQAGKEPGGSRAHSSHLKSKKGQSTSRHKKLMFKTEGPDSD
How it was run: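 HCT116 p53-bla; 4000 cells/well; 5 h pre-incubation; cpd in DMSO, 217-fold dilution; 16 h 37C/5% CO2; CCF4-AM 2 h RT; Ex 405, Em 460/530 ratio; DMSO = baseline; positive fitting direction.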

[4] = TOX21_p53_BLA_p3_viability: Viability Assessment in the Tox21 HCT-116 p53 Agonism Beta-lactamase Assay, Phase 3 (AID 2283593);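 also: cells exposed to compound for 16 h before reading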
How it was run: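 HCT116 cells, 4000/well, dosed 5 h after plating by pin transfer (217-fold dilution from DMSO stock) and incubated 16 h at 37C, 5% CO2. Viability read as ATP luminescence with CellTiter-Glo after 30 min at room temperature.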

[5] = target: Cellular tumor antigen p53 (Homo sapiens) (UniProt P04637); assay: TOX21_p53_BLA_p3_ratio: Tox21 HCT-116 p53 Agonism Beta-lactamase Assay, Ratio, Phase 3 (AID 2283596)
How it was run: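 HCT116 p53-bla cells (4000/well) given compound in DMSO (217-fold dilution) after 5 h, incubated 16 h at 37C. CCF4-AM substrate 2 h at room temperature; 460/530 nm emission ratio, gain fitted against DMSO.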

[6] = TOX21_p53_BLA_p4_viability: Viability Assessment in the Tox21 HCT-116 p53 Agonism Beta-lactamase Assay, Phase 4 (AID 2283597);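 also: hits lower the luminescence signal meaning cytotoxicity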
How it was run: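 Cells plated, 5 h pre-incubation; DMSO compounds pinned (217-fold dilution); 16 h, 37C/5% CO2; CCF4-AM 2 h RT; CellTiter-Glo 30 min RT; luminescence read.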

[7] = target: Cellular tumor antigen p53 (Homo sapiens) (UniProt P04637); assay: TOX21_p53_BLA_p5_ratio: Tox21 HCT-116 p53 Agonism Beta-lactamase Assay, Ratio, Phase 5 (AID 2283599)
How it was run: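 HCT-116 p53-bla cells (4000/well) plated 5 h, dosed with compound (217-fold DMSO dilution) for 16 h at 37 C; CCF4-AM substrate 2 h at room temperature. Activity is the 460/530 nm emission ratio (405 nm excitation), fitted in gain-of-signal direction versus DMSO.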

[8] = TOX21_p53_BLA_p5_viability: Viability Assessment in the Tox21 HCT-116 p53 Agonism Beta-lactamase Assay, Phase 5 (AID 2283600)
How it was run: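 4000 cells/well; 5 h pre-incubation; DMSO compounds pin-transferred, 217-fold dilution; 16 h, 37C/5% CO2; CCF4-AM 2 h RT; CellTiter-Glo 30 min RT; luminescence.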

[9] = target: Cellular tumor antigen p53 (Homo sapiens) (UniProt P04637); assay: TOX21_p53_BLA_p4_ratio: Tox21 HCT-116 p53 Agonism Beta-lactamase Assay, Ratio, Phase 4 (AID 2283601)
How it was run: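 HCT-116 p53 beta-lactamase reporter cells (4000/well) preincubated 5 h, then compound (217-fold dilution of DMSO stock) for 16 h at 37C. CCF4-AM substrate added 2 h at room temperature; 460/530 nm emission ratio fitted upward versus DMSO.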

[10] = CCTE_Harrill_HTTr_CellCount_MCF7: CCTE's Cell Proliferation Assessment for the High-Throughput Transcriptomics (HTTr) Platform, Harrill Lab (AID 2284012);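 also: cells exposed to compound for six hours; intended direction is loss of nuclei count meaning fewer cells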
How it was run: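 MCF-7 cells were exposed for 6 h to an eight-point dilution series; Hoechst-labeled nuclei were counted by high content imaging. Curves were fitted bidirectionally against DMSO as negative control and baseline, with signal loss indicating reduced cell count.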

[11] = target: rat Oxytocin Receptor (OXT), Oxtr (gene 25342) (UniProt P70536); assay: NVS_GPCR_rOXT: NovaScreen (NVS) G Protein-Coupled Receptor Assay for rat Oxytocin Receptor (OXT) (AID 2283330)
Chain of rat Oxytocin Receptor (OXT), Oxtr (gene 25342) (P70536 whole entry, looked up): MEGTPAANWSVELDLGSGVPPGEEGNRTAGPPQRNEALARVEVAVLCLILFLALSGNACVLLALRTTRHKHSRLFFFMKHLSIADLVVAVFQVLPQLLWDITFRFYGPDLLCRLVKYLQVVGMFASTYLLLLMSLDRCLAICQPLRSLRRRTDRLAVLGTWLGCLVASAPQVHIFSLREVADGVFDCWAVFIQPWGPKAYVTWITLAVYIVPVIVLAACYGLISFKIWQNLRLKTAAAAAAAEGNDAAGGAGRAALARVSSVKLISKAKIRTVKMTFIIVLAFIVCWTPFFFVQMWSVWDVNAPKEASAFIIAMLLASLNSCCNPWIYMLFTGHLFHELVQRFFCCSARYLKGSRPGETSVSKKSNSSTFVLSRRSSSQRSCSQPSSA
How it was run: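 Radioligand displacement on rat uterine membranes, 1 h incubation, filter-based scintillation counting. Chemicals were screened in duplicate at 25 uM, and those passing threshold were retested in concentration-response up to 50 uM. Loss of binding was fitted versus DMSO.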

[12] = target: Norway rat Vesicular Monoamine Transporter (VMAT2), neurotransmitter transporter, Slc18a2 (gene 25549) (UniProt Q01827); assay: NVS_TR_rVMAT2: NovaScreen (NVS) Transporter Assay for Norway rat Vesicular Monoamine Transporter (VMAT2), neurotransmitter transporter (AID 2283376);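 also: actives lower the bound radioligand signal below the DMSO level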
Chain of Norway rat Vesicular Monoamine Transporter (VMAT2), neurotransmitter transporter, Slc18a2 (gene 25549) (Q01827 whole entry, looked up): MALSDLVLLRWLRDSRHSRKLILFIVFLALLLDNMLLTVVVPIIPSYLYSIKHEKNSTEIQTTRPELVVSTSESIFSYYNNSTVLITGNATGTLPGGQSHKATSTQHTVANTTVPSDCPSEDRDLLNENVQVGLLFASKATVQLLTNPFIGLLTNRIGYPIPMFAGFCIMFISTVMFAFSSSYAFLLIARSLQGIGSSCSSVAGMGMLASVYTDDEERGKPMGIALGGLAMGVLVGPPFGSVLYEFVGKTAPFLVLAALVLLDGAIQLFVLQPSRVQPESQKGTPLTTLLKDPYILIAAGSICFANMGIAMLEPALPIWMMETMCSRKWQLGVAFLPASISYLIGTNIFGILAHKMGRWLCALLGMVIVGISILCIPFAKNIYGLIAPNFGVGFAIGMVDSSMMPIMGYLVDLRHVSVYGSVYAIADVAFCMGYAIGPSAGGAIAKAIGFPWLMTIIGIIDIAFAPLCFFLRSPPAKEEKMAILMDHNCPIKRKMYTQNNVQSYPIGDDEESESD
How it was run: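 Radioligand displacement binding on rat forebrain tissue preparation, filter-based scintillation read-out 1 hour after dosing. Primary screen in duplicate at 25 uM, then concentration series for actives; loss of signal versus DMSO.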

[13] = target: Voltage-dependent N-type calcium channel subunit alpha-1B (Rattus norvegicus) (UniProt Q02294); assay: NVS_IC_rCaChN: NovaScreen (NVS) Ion Channel Assay for rat Calcium Channel, Type N (CaChN) (AID 2283317)
[14] = target: mouse Estrogen Receptor alpha (Era), Esr1 (gene 13982) (UniProt P19785); assay: NVS_NR_mERa: NovaScreen (NVS) Nuclear Receptor Binding Assay for mouse Estrogen Receptor alpha (Era) (AID 2283378);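 also: hit means loss of bound radioligand signal relative to DMSO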
Chain of mouse Estrogen Receptor alpha (Era), Esr1 (gene 13982) (P19785 whole entry, looked up): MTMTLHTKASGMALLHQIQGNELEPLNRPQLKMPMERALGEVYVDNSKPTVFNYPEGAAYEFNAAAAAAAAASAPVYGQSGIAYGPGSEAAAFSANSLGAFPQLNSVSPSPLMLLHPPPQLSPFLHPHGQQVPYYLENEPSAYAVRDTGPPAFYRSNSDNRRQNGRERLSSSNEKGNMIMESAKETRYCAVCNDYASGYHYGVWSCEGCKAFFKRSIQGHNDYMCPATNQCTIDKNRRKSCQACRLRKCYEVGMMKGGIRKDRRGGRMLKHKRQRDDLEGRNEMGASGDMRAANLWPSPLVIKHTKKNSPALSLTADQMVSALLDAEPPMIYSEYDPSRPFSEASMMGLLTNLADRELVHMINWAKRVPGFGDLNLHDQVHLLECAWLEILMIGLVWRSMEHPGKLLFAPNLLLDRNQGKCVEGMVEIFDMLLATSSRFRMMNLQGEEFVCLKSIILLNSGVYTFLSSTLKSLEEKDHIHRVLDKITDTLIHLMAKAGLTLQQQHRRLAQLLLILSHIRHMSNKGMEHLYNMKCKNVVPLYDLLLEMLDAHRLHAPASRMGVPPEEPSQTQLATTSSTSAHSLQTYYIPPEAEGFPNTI
How it was run: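 Extracted mouse Era incubated with tritiated or iodinated radioligand plus test chemical, 18 h. Bound fraction separated on filters, counted by scintillation. DMSO = negative control/baseline; duplicate single-point at 25 uM, then concentration-response follow-up.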

[15] = CCTE_Harrill_HTTr_Viability_MCF7: CCTE's 6-hour Cell Viability Assessment for the High-Throughput Transcriptomics (HTTr) Platform, in MCF-7 cells cultured in DMEM + 10% fetal bovine serum, Harrill Lab (AID 2284010; active = hit-call score of the fitted dose curve at least 0.9, where 1 is the maximum; inactive = score below 0.9)
How it was run: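 Membrane integrity was scored by high-content imaging of propidium iodide dye exclusion after a 6 h exposure across an eight-point dilution series. Data were fitted bidirectionally relative to DMSO as negative control and baseline.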

[16] = CCTE_Harrill_HTTr_Apoptosis_MCF7: CCTE's 6-hour Apoptosis Assessment for the High-Throughput Transcriptomics (HTTr) Platform, in MCF-7 cells cultured in DMEM + 10% fetal bovine serum, Harrill Lab (AID 2284011; active = hit-call score of the fitted dose curve at least 0.9, where 1 is the maximum; inactive = score below 0.9)
How it was run: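 MCF-7 (DMEM + 10% FBS), 384-well; 8-pt dilution series, 6 h chemical exposure; caspase-3/7 activation via CellEvent Caspase 3/7 Green, HCI; bidirectional fit vs DMSO.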

N#Cc1sc2c(=O)c3ccccc3c(=O)c=2sc1C#N
AC50 [1]: 9.58 µM (active)
AC50 [2]: 14.9 µM (active)
AC50 [3]: 0.333 µM (active)
AC50 [4]: 25.2 µM (active)
AC50 [5]: 52.2 µM (active)
AC50 [6]: 8.76 µM (active)
AC50 [7]: 0.347 µM (active)
AC50 [8]: 7.3 µM (active)
AC50 [9]: 6.18 µM (active)
outcome [10]: inactive

CCOC(=O)COc1ccc2c(c1)CC(NCC(O)c1cccc(Cl)c1)CC2 (stereo unspecified)
outcome [11]: inactive

CC(C)(C)CC(C)(C)c1ccc(OCCOCC[N+](C)(C)Cc2ccccc2)cc1
outcome [12]: inactive

IC(I)=C(I)I
outcome [1]: inactive
outcome [2]: inactive
AC50 [3]: 13.2 µM (active)
outcome [4]: inactive
outcome [5]: inactive
AC50 [6]: 12.8 µM (active)
AC50 [7]: 13.7 µM (active)
outcome [8]: inactive
AC50 [9]: 13.9 µM (active)

[Hg+2].[I-].[I-]
outcome [1]: inactive
AC50 [2]: 35.4 µM (active)
AC50 [3]: 54.2 µM (active)
AC50 [5]: 72.1 µM (active)
AC50 [6]: 18.4 µM (active)
AC50 [7]: 73.7 µM (active)
AC50 [8]: 57.5 µM (active)
AC50 [9]: 33 µM (active)

CS(=O)(=O)c1ccc(C2=C(c3ccccc3)C(=O)OC2)cc1
AC50 [12]: 12.5 µM (active)

CCCCOC(=O)CCCCCCCCC(=O)OCCCC
outcome [11]: inactive

CCCCC(CC)C(=O)O (stereo unspecified)
outcome [12]: inactive

CCCCCCCCCCCCCCCS(=O)(=O)Oc1ccccc1
outcome [13]: inactive

CN(C)C(=O)Nc1cccc(OC(=O)NC(C)(C)C)c1
outcome [1]: inactive
outcome [3]: inactive
outcome [4]: inactive
outcome [5]: inactive

OC(c1ccc(F)cc1)(c1cncnc1)c1ccccc1Cl (stereo unspecified)
outcome [1]: inactive
outcome [14]: inactive
outcome [3]: inactive
outcome [4]: inactive
outcome [6]: inactive
outcome [9]: inactive
outcome [15]: inactive
outcome [16]: inactive
outcome [10]: inactive

CN(c1nccc(=O)[nH]1)C1CCN(c2nc3ccccc3n2Cc2ccc(F)cc2)CC1
outcome [12]: inactive

c1coc(-c2nc3ccccc3[nH]2)c1
outcome [1]: inactive
outcome [2]: inactive
outcome [5]: inactive
outcome [6]: inactive
outcome [8]: inactive

Cc1ccc(S(=O)(=O)C(I)I)cc1
AC50 [12]: 1.19 µM (active)

NC(N)=O
outcome [11]: inactive

Cc1ccc(O)c(C(C)(C)C)c1
outcome [12]: inactive

COc1ccc(N)cc1N
outcome [1]: inactive
